# Results as given in paper PMC4336329 (PLoS ONE, 2015).
# About 14,000 (4.5%) of roughly 310,000 compounds showed an effect of 50% or more. Effects have a minus sign here. Only a selection was taken, and strong results are over-represented in it overall.
# Target: human ether-à-go-go-related gene (hERG) potassium channel (human, UniProt Q12809)
# Assay: primary screen, population patch clamp on CHO cells stably expressing hERG; higher = less effect of the substance
# 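Note: peak tail current of the secondary pulse compared with the same well before compound.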
# human ether-à-go-go-related gene (hERG) potassium channel, sequence (Q12809 whole entry, looked up): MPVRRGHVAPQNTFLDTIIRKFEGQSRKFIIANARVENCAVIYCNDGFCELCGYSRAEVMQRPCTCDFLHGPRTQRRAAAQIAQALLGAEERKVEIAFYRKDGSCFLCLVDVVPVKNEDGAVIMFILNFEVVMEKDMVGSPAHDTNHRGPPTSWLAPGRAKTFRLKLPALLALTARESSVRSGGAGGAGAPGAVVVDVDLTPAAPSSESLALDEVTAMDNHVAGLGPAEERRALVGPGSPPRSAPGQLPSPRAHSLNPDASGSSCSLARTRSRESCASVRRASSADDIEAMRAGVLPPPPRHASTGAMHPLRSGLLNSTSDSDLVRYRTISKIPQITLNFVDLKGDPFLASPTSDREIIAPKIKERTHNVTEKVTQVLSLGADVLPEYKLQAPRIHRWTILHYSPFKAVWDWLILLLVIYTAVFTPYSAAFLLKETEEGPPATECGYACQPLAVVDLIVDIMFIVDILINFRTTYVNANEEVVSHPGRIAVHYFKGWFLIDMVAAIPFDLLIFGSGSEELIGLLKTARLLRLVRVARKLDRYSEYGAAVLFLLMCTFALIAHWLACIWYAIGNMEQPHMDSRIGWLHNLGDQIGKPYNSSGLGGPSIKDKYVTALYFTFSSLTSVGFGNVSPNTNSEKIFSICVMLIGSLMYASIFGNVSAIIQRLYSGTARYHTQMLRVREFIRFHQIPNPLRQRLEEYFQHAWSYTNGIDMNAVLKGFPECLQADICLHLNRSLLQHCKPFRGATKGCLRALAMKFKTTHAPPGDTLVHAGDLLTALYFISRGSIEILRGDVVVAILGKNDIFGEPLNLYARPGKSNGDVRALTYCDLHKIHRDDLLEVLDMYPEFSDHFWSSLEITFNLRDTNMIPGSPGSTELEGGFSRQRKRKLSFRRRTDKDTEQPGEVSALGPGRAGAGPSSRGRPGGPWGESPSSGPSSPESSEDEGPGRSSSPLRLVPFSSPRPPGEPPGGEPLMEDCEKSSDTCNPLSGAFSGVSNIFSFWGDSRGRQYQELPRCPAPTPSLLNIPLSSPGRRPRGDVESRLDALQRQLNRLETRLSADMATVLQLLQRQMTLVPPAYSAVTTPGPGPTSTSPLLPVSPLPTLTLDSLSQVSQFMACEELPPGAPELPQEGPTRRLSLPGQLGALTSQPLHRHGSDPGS
row,SMILES,"hERG current change (%, negative = inhibition) at 10uM [%]"
1,O=C(CN(c1ccccc1)S(=O)(=O)c1ccccc1)N1CCOCC1,4.9
2,Cn1cnc([N+](=O)[O-])c1SCC(O)CCl (stereo not shown),15.9
3,O=C(OCC#CCSc1nnc(-c2cccc3ccccc23)o1)c1ccco1,-2.9
4,CCc1ccc2[nH]c(=O)c(CN(Cc3ccccc3)C(=O)Nc3ccccc3OC)cc2c1,4.2
5,CCN(CC(=O)Nc1c(F)cccc1F)C(=O)CCc1nc2ccccc2c(=O)[nH]1,8.25
6,Cn1cccc1Cc1nnc(SCC(=O)NCC2CCCO2)n1CCc1ccccc1 (stereo not shown),-10.8
7,O=C(Cn1cnc2scc(-c3cccc([N+](=O)[O-])c3)c2c1=O)NCc1ccco1,-54
8,CC1CCN(CCCOc2ccc(Br)cc2Cl)CC1,-72.8
9,COc1ccc(Cl)cc1C(=O)Nc1ccccc1N1CCN(C(=O)C(C)C)CC1,-74
10,CCOc1ccccc1NC(=O)c1cc(SC)ccc1Cl,50.4
11,CCCOc1ccc(-c2c(C(=O)N/N=C/c3ccccc3)nnn2-c2nonc2N)cc1,4.98
12,CCCC(=O)Nc1ccc(C(=O)N/N=C/c2cccnc2)cc1,-8.24
13,CC1CCN(CCn2c(=S)[nH]c3ccccc3c2=O)CC1,-32.6
14,O=c1c(Cl)c(NCc2ccccc2Cl)cnn1C12CC3CC(CC(C3)C1)C2,-5.06
15,COc1cccc(C(=O)Nc2cc([N+](=O)[O-])ccc2N2CCN(C)CC2)c1,-71.7
16,CCOc1cc(N2CCOCC2)c(OCC)cc1NC(=O)CN1C(=O)NC(CC(C)C)C1=O (stereo not shown),-70.4
17,O=C(Nc1ccc(Cl)c(S(=O)(=O)N2CCOCC2)c1)c1ccc2c(c1)OCCO2,12.6
18,Cc1ccccc1NS(=O)(=O)c1ccc(C)c(C(=O)N2CCOCC2)c1,1.47
19,COc1ccc(-c2nc(CN3CCC(C(=O)NC4CCCC4)CC3)c(C)o2)cc1OC,-36.4
20,CC(=O)Nc1ccc(S(=O)(=O)N2CCSC2)cc1,1.65
21,Cc1ccc(C(=O)OCC(=O)Nc2cc(S(C)(=O)=O)ccc2Cl)cc1S(=O)(=O)N1CCCCC1,-26.9
22,O=C(NCCc1cccs1)C1CCC(=O)N(CCc2cccc(F)c2)C1 (stereo not shown),-26.1

row,SMILES,"hERG current change (%, negative = inhibition) at 10uM [%]"
1,CCOC(=O)CSCC(=O)N1N=C(c2cccs2)CC1c1ccc(F)cc1 (stereo not shown),-34.1
2,O=C(c1ccco1)N1CCN(CCCCN2C(=O)c3ccccc3C2=O)CC1,-40
3,O=C(O)CCCC(=O)Nc1nc2n(n1)C(c1ccc(F)cc1)CC(c1ccc(Cl)cc1)N2 (stereo not shown),-0.46
4,CN(C)/C=N/c1cnc(C(=O)c2ccc(Cl)cc2)n1C,5.58
5,CCN1CCCC1CNC(=O)c1ccc(Sc2ccccc2Cl)c([N+](=O)[O-])c1 (stereo not shown),-64.1
6,CCOc1ccc2oc(=O)cc(CN3CCOCC3)c2c1,-1.8
7,COc1ccccc1NC(CC(=O)c1ccccc1)C(=O)OCC(=O)c1ccc(Br)cc1 (stereo not shown),-3.81
8,Cl.c1ccc2c(N3CCNCC3)nsc2c1,-5.8
9,CCOCc1nnc(NC(=O)C2CC(=O)N(C3CCCC3)C2)s1 (stereo not shown),4.92
10,CSc1ccc(/C=C/C(=O)c2ccc(NC(=O)Cc3ccccc3)cc2)cc1,-4.59
11,CC(C)(C)OC(=O)N1CCC(NC(=O)c2[nH]cnc2C(=O)Nc2ccccc2)CC1,-15
12,CN(CC(=O)NCc1ccc(F)cc1)Cc1ccc(Br)cc1,-35.5
13,O=C(c1ccc([N+](=O)[O-])cc1)N1CCC(Cc2ccccc2)CC1,-73.4
14,COc1ccc(CC(=O)O/N=C(\N)Cc2ccc([N+](=O)[O-])cc2)cc1,-46.5
15,C#CCNC(=O)C1=C[C@@H](c2cn(C(C)=O)c3ccccc23)C[C@@H](OCCCCO)O1,-40.1
16,Cc1ccc(S(=O)(=O)CC(=O)Nc2cccc(C)n2)cc1,6.48
17,CCCCCCn1c(O)c(C=NCCN2CCOCC2)c(=O)[nH]c1=O,-7.56
18,CN(C)C1=NCCN1CCc1ccc(F)cc1,-9.03
19,O=C1CNC(=S)N1C(CO)c1ccccc1 (stereo not shown),22.2
20,CCCc1nc2c([nH]1)c(=O)n(C)c(=O)n2C,15.8
21,COc1cc(C(C)=O)ccc1OCC(=O)Nc1ccc2nc(C)sc2c1,13.4
